Active and inactive are the calls of the source. Rule for the calls: active = hit-call score of the fitted dose curve at least 0.9, where 1 is the maximum; inactive = score below 0.9.

By AC50 is commonly meant the concentration at which the activity in the assay is half-maximal.

A short description of this test: ATG_Ets_CIS: Attagene CIS-FACTORIAL HepG2 Assay for human Erythroblast Transformation Specific (ETS) (AID 2282941). As to conditions: HepG2 ETS cis-reporter transcription, actives raise or lower the signal. How it is done: ATG_CIS is a cell-based, multiplexed-readout assay that uses HepG2, a human liver cell line, with measurements taken at 24 hours after chemical dosing in a 24-well plate.ATG_Ets_CIS is one of 52 assay component(s) measured or calculated from the ATG_CIS assay. It is designed to make measurements of mRNA induction, a form of inducible reporter, as detected with fluorescence intensity signals by Reverse transcription polymerase chain reaction (RT-PCR) and Capillary electrophoresis technology.Data from the assay component ATG_Ets_CIS was analyzed into 1 assay endpoint. This assay endpoint, ATG_Ets_CIS, was analyzed with bidirectional fitting relative to DMSO as the negative control and baseline of activity. Using a type of inducible reporter, measures of mRNA for gain or loss-of-signal activity can be used to understand the reporter gene at the transcription factor-level as they relate to the gene ETS1. Furthermore, this assay endpoint can be referred to as a primary readout, because this assay has produced multiple assay endpoints where this one serves a reporter gene function. To generalize the intended target to other relatable targets, this assay endpoint is annotated to the dna binding intended target family, where the subfamily is winged helix-turn-helix.
Human liver HepG2 cells are transiently transfected with multiple reporter transcription units (MRTUs) in 6-well plates using FuGene 6 reagent (Roche; 3 ml FuGene/1 mg DNA). The MRTU constructs are regulated by a cis-regulating element (promoter). […] A major difference between the CIS and TRANS system is that in CIS activities of endogenous TFs are measured, whereas the TRANS assay evaluates changes in activities of exogenous, chimeric NR-Gal4 proteins. […] At the end of 24 hour incubation, total RNA was isolated using TriZol reagent (Invitrogen). The isolated RNA is then reverse-transcribed using oligo(dT) primer and Mo-MLV reverse transcriptase (Invitrogen) with DNAse I (Ambion) treatment for 30 min. The one-tenth of the produced cDNA was amplified by PCR using Taq DNA polymerase (Invitrogen) and two reporter sequence-specific primers. The PCR products were fluorescently labeled by primer extension with 6-arboxyfluorescein (6-FAM) 5'-labeled reporter sequence-specific primer (2 min at 95 C, 20 s at 68 C and 10 min at 72 C) and these products were digested with 5U of HpaI (New England Biolabs) for 2h at 37 C. The fragments were purified using Qiaquick PCR columns (Qiagen), analyzed on an ABI 3130xL genetic analyzer (Applied Biosystems) with peak positions identified by using a set of X-rhodamine (ROX)-labeled MapMarker1000 molecular weight standards (BioVentures). The raw capillary electrophoresis data was processed using Attagraph software (Attagene).
As to `N#CC1(N)CCCCC1`, the compound was classed as inactive.
The same measure, in the same setting: the same measure for `CC1(C)CCC[C@]2(C)[C@H]3CC(=O)O[C@]3(C)CC[C@@H]12`: “inactive”.
For the compound `O=C(O)c1cc(O)c2ccccc2c1O`, the AC50 was 57.9 µM (active).
On to `Oc1ccc(/C=C/c2cc(O)cc(O)c2)cc1`, for which the AC50 is 153 µM (active).
In the case of `Nc1ccc(C(=O)OCCCOC(=O)c2ccc(N)cc2)cc1`, the compound was classed as inactive.
As to `Nc1ccc(C(=O)O)cc1`, the outcome was inactive.
Same read-out and setting: then `C=C(C)C(=O)OCCCCCCCCCCCC`, with “inactive”; and `CCCCCCCCCCCCC`, with “inactive”; and `O=S(=O)(O)c1ccc(Nc2nc(Nc3ccc(C=Cc4ccc(Nc5nc(Nc6ccc(S(=O)(=O)O)cc6)nc(N(CCO)CCO)n5)cc4S(=O)(=O)O)c(S(=O)(=O)O)c3)nc(N(CCO)CCO)n2)cc1`, with “inactive”.
For the compound `CO[Si](C)(C)OC`, the compound was called inactive.
As for `O=C(O)CCC(=O)O`, the result was inactive.
In the case of `CN(C)c1ccc2nc3ccc(=[N+](C)C)cc-3sc2c1`, the call was inactive.
Consider `Cc1cc(C)n(CO)n1`, for which the compound was called inactive.
For `CCCSSCCC`, the compound was called inactive.
For the compound `CCNc1nc(NC(C)(C)C)nc(OC)n1`, the compound was called inactive.
Turning to `CC1=CP(=O)(c2ccccc2)CC1` (stereo not given), the outcome was inactive.
As for `CC(=O)OCC=C(C)C`, the call was inactive.
As for `CCCCCCC=O`, the compound was classed as inactive.
In the case of `c1ccc2cnccc2c1`, the outcome was inactive.
Same read-out and setting: then `CCCCCCCCCCCCCCCCCCOS(=O)(=O)O`, with “inactive”; and `Oc1ccccc1Cc1ccccc1O`, with “inactive”; and `COCC(=O)O`, with “inactive”.
Take `CC(=O)c1ccc(S(=O)(=O)NC(=O)NC2CCCCC2)cc1`: the outcome was inactive.
As for `CCOC(=O)C1=NN(c2ccc(Cl)cc2Cl)C(C)(C(=O)OCC)C1` (stereo not given), the compound was called inactive.
Turning to `CC=C(C)C(C)=O`, the outcome was inactive.
`Oc1c(Cl)cc(Cl)c(Cl)c1Cl`: the call was inactive.
Regarding `C=CC(=O)NCOCCCC`, the call was inactive.
The same measure, in the same setting: the same measure for `O=C1CCCCC1C1CCCCC1` (stereo not given): “inactive”; for `CCOC(=O)c1ccccc1C`: “inactive”.
Consider `COC(=O)CC(C)CCC=C(C)C` (stereo not given), for which the call was inactive.
On to `C=C(C)C1CC=C(C)C(OC(C)=O)C1` (stereo not given), for which the call was inactive.
Still for that read-out and setting: then `CCOc1ccc(NC(N)=O)cc1`, with “inactive”; and `CCCCCCCO`, with “inactive”.
Same read-out and setting: the same measure for `CCCCOC(=O)CCC(C)=O`: “inactive”; for `OCCCc1ccccc1`: “inactive”.
As to `CC/C=C\CCOC(=O)c1ccccc1O`, the compound was classed as inactive.
Still for that read-out and setting: the same measure for `CCOC(=O)OC(=O)OCC`: “inactive”; for `CC(Cl)COP(=O)(OCC(C)Cl)OCC(C)Cl` (stereo not given): “inactive”.
In the case of `Cc1ccc2c(c1)CCCN2`, the result was inactive.
In the case of `CCc1occc(=O)c1O`, the compound was called inactive.

Source of the values: PubChem BioAssay (EPA / NIEHS).
